From the supplement of paper PMC7156485
± gives the standard deviation of the averaged measurements.

What was measured:
Conditions in all cases: concentration: 10 µM; 24 h
HCC1569 [1] = assay: cell number relative to DMSO (% of DMSO); higher = more cells (less growth inhibition / toxicity)
Outline: (§1)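 Six fields per well were imaged at ×10 after the cells were fixed in 3.7% formaldehyde and stained with a rabbit anti-H1.0 antibody, an AlexaFluor 647 secondary and DAPI. The HCC1569 and TDF cells had been plated at 800 per well in 384-well plates (RPMI, 10% FBS) and treated in triplicate with compounds at 10 µM for 24 h at 37 °C. The values are the median of replicates of H1.0 nuclear intensity or cell number, as percent of the plate control. Smoothing for positional effects was applied to HCC1569 data.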

TDF [2] = assay: as above
Outline: as §1

TDF [3] = assay: H1.0 immunofluorescence intensity relative to DMSO (% of DMSO); higher = stronger H1.0 induction, active = 120 or more
Outline: as §1

HCC1569 [4] = assay: H1.0 immunofluorescence intensity relative to DMSO (% of DMSO); higher = stronger H1.0 induction, active = 140 or more
Outline: as §1
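For H1.0 immunofluorescence intensity relative to DMSO in this document: TDF is a line of transformed human dermal fibroblasts of mesenchymal origin.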
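For cell number relative to DMSO in this document: TDF denotes transformed human dermal fibroblasts of mesenchymal origin.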

Structure (SMILES)	cell number (HCC1569 [1])	cell number (TDF [2])	H1.0 immunofluorescence intensity (TDF [3])	H1.0 immunofluorescence intensity (HCC1569 [4])
O=C(Nc1cccc(Nc2ncc(Br)c(NCCc3cnc[nH]3)n2)c1)N1CCCC1	51.2	33.8	113 (inactive)	109 (inactive)
C=C(C)C1CC=C(C(=O)O)CC1 (single isomer, unassigned; (-)) [(-)-Perillic acid]	104	104	95.9 (inactive)	99.9 (inactive)
O=c1cc(N2CCOCC2)nc2c3ccccc3ccn12	95.2	91.4	94.7 (inactive)	111 (inactive)
O=C(NCCO)c1cc(C(=O)NCCO)cc(C(=O)NCCO)c1	102	104	95.2 (inactive)	96.8 (inactive)
COC(=O)C1C(O)CCC2CN3CCc4c([nH]c5ccccc45)C3CC21.Cl (stereo not given) [Rauwolscine hydrochloride]	99.9	117	87 (inactive)	103 (inactive)
CC(=O)OCC1=C(C(=O)[O-])N2C(=O)C(NC(=O)Cc3cccs3)C2SC1.[Na+] (stereo not given) [Cephalothin sodium]	100	113	89.4 (inactive)	89.2 (inactive)
CON=C(C(=O)NC1C(=O)N2C(C(=O)[O-])=C(C[N+]3(C)CCCC3)CSC12)c1csc(N)n1 (stereo not given) [Cefepime]	99.6	97	91.1 (inactive)	110 (inactive)
Cc1nc2c([nH]1)c(=O)n(C)c(=O)n2Cc1ccco1 [Furafylline]	103 ± 5.7	107 ± 11	94.5 (inactive)	103 (inactive)
Cc1ccc(OCCSc2ncccn2)c(Br)c1 [2-{[2-(2-bromo-4-methylphenoxy)ethyl]sulfanyl}pyrimidine]	100	105	94 (inactive)	107 (inactive)
C=CCN1CCc2cc(O)c(O)cc2C(c2ccccc2)C1 (racemic)	101	108	90.9 (inactive)	101 (inactive)
CC1C(=O)CCC2C1(C)CCC1C2(C)CCC2(C)C3CC(C)(C)CCC3(C)CCC12C (stereo not given) [Friedelin]	99.5	102	96.1 (inactive)	87.8 (inactive)
Nc1nc2ccccc2c2ccccc12 [6-phenanthridinamine]	88.1	64.8	97.8 (inactive)	117 (inactive)
Cl.O[C@H](c1cc(C(F)(F)F)nc2c(C(F)(F)F)cccc12)[C@@H]1CCCCN1	52	56.7	131 (active)	170 (active)
O=C(O)CO.[NH2-].[NH2-].[Pt+2] [Nedaplatin]	94.6	92.6	96.9 (inactive)	104 (inactive)
CCOC(=O)c1c(C)[nH]c(C=C2C(=O)Nc3ccccc32)c1C [VEGF Receptor 2 Kinase Inhibitor I]	100	97.1	94.2 (inactive)	103 (inactive)
Cc1c(C)c2c(c(C)c1OC(=O)CCC(=O)O)CCC(C)(CCCC(C)CCCC(C)CCCC(C)C)O2 (stereo not given) [Tocopherol succinate]	98.1	109	94.4 (inactive)	102 (inactive)
O=C1CCC(c2ccc(-n3ccnc3)cc2)=NN1 [Imazodan]	95.5	93.8	103 (inactive)	118 (inactive)
CCCSc1ccc2nc(NC(=O)OC)[nH]c2c1 [Albendazole]	61.4	9.62	149 (active)	176 (active)
C#CCN[C@H]1CCc2ccccc21 [N-[(1S)-2,3-dihydro-1H-inden-1-yl]-N-(2-propynyl)amine]	102	104	92.2 (inactive)	98.1 (inactive)
CC(C)NCC(O)COc1ccc(CCOCC2CC2)cc1.Cl (stereo not given) [Betaxolol.HCl]	103	98	90.4 (inactive)	102 (inactive)
CNC(=O)c1cc2c(cn1)[nH]c1ccccc12 [N-Methyl-beta-carboline-3-carboxamide]	107	111	87.9 (inactive)	85.2 (inactive)
CN(C)C1C(=O)C(C(N)=O)=C(O)C2(O)C(=O)C3=C(O)c4c(O)ccc(Cl)c4C(O)C3CC12.Cl (stereo not given) [Demeclocycline hydrochloride]	96.2	96.5	99.7 (inactive)	104 (inactive)
COC1CC(OC2C(C)C(=O)OC(C)C(C)C(OC(C)=O)C(C)C(=O)C3(CO3)CC(C)C(OC3OC(C)CC(N(C)C)C3OC(C)=O)C2C)OC(C)C1OC(C)=O (stereo not given) [Troleandomycin]	102 ± 2.6	108.1 ± 0.42	97.2 (inactive)	94.6 (inactive)
O=C([O-])Cc1ccccc1Nc1c(Cl)cccc1Cl.[Na+] [Diclofenac sodium]	109	97.8	99.1 (inactive)	89.9 (inactive)
O=C(O)CCCC=CCC=CC=CC(O)CC=CCCCCCO (stereo not given)	101	92.6	98.3 (inactive)	101 (inactive)
